Measurements taken from PubChem BioAssay (NCATS).
Records with an inconclusive call do not appear. Entries that show only a call come without a potency. Unmarked numbers belong to inactive results. The source made the active and inactive calls. Calls come from the whole dose curve; as a rule, active = well fitted curve in the direction sought with a large enough effect; inconclusive = small, poorly fitted or top-dose-only effect, or another doubt; inactive = no such curve, though single readings can be large; an effect the other way counts as inactive or inconclusive.

Tests used:
[1] = target: Rap guanine nucleotide exchange factor 3 (Homo sapiens) (UniProt O95398); test: Confirmatory qHTS for agonist of cAMP-regulated guanine nucleotide exchange factor 3 (EPAC1) (AID 1645881);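 note: EPAC1 catalysed release of BODIPY-GDP from Rap1B seen as fluorescence loss; nearly all actives have a fitted effect of over 75% in size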
[2] = target: Rap guanine nucleotide exchange factor 4 (Homo sapiens) (UniProt Q8WZA2); test: Confirmatory qHTS for agonist of cAMP-regulated guanine nucleotide exchange factor 4 (EPAC2) (AID 1645884);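 note: nucleotide exchange releases bodipy-GDP from Rap1 and this lowers its fluorescence; nearly all actives have a fitted effect of over 65% in size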
[3] = target: Rap guanine nucleotide exchange factor 4 (Homo sapiens) (UniProt Q8WZA2); test: Confirmatory qHTS for antagonist of cAMP-regulated guanine nucleotide exchange factor 4 (EPAC2) (AID 1645885); note: nearly all actives have a fitted effect of over 25% in size; note: potency is the fitted concentration of half-maximal effect
[4] = target: Rap guanine nucleotide exchange factor 3 (Homo sapiens) (UniProt O95398); test: Confirmatory qHTS for antagonist of cAMP-regulated guanine nucleotide exchange factor 3 (EPAC1) (AID 1645880); settings: EPAC1 Rap1B-BODIPY-GDP exchange, fluorescence; activity, negative = inhibition: at 115 µM (top of the series); note: nearly all actives have a fitted effect of over 55% in size; note: potency is the fitted concentration of half-maximal effect
Procedure, shortened: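 Nucleotide exchange uses 100 nM EPAC1, 250 nM RAP1B-BODIPY-GDP and 50 uM GDP, with compounds in a concentration-titration series. After 5 min at room temperature, fluorescence (480 nm ex/540 nm em) is read every 5 min for 30 min. Data are normalized to control ATA and DMSO.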

[5] = target: Rap guanine nucleotide exchange factor 3 (Homo sapiens) (UniProt O95398); test: Counterscreen qHTS for antagonist of cAMP-regulated guanine nucleotide exchange factor 3 (EPAC1) (AID 1645888);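 note: fluorescence loss as bound BODIPY-GDP is released from Rap1B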
Procedure, shortened: (§1)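 Rap1B-BODIPY-GDP 250 nM + GDP 50 uM; cpds 7-pt, final 9.74 nM–152 uM (activator mode) or from 7.32 nM upwards (inhibitor mode); RT; FI 480/540 nm at 5 and 30 min, then ± cAMP, reread.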

[6] = target: Rap guanine nucleotide exchange factor 3 (Homo sapiens) (UniProt O95398); test: Counterscreen qHTS for agonist of cAMP-regulated guanine nucleotide exchange factor 3 (EPAC1) (AID 1645889); note: nearly all actives have a fitted effect of over 40% in size; note: potency is the fitted concentration of half-maximal effect
Procedure, shortened: as §1

[7] = target: Tyrosyl-DNA phosphodiesterase 1 (Homo sapiens) (UniProt Q9NUW8); test: Confirmation Assay for Inhibitors of Tyrosyl-DNA Phosphodiesterase (TDP1) (AID 489007); settings: recombinant human TDP1 enzymatic activity, dose-response; note: potency is the fitted concentration of half-maximal effect; nearly all actives have a fitted effect of over 40% in size
Procedure, shortened: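 Confirmation of primary-screen follow-ups in a qHTS format. Substrate cleavage by Tdp1 (1 nM) of a 3'-phosphotyrosine-FITC, 5'-biotin oligo (15 nM) was monitored as decreased AlphaScreen signal after a 5 min room-temperature reaction.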

[8] = NCATS anti-infectives library activity on HEK293 viability as a counter-qHTS vs the C. elegans viability qHTS (AID 1745854);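 note: HEK293 cells exposed to compounds for 24 hr before the viability read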
Procedure, shortened: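 Cytotoxicity in human HEK293 cells is measured by ATP-dependent CellTiter-Glo luminescence following a 24 hr incubation with titrated library compounds at 37C. Top final concentration is 41.7 uM.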

Chain of Rap guanine nucleotide exchange factor 4 (Homo sapiens) (Q8WZA2 whole entry, looked up): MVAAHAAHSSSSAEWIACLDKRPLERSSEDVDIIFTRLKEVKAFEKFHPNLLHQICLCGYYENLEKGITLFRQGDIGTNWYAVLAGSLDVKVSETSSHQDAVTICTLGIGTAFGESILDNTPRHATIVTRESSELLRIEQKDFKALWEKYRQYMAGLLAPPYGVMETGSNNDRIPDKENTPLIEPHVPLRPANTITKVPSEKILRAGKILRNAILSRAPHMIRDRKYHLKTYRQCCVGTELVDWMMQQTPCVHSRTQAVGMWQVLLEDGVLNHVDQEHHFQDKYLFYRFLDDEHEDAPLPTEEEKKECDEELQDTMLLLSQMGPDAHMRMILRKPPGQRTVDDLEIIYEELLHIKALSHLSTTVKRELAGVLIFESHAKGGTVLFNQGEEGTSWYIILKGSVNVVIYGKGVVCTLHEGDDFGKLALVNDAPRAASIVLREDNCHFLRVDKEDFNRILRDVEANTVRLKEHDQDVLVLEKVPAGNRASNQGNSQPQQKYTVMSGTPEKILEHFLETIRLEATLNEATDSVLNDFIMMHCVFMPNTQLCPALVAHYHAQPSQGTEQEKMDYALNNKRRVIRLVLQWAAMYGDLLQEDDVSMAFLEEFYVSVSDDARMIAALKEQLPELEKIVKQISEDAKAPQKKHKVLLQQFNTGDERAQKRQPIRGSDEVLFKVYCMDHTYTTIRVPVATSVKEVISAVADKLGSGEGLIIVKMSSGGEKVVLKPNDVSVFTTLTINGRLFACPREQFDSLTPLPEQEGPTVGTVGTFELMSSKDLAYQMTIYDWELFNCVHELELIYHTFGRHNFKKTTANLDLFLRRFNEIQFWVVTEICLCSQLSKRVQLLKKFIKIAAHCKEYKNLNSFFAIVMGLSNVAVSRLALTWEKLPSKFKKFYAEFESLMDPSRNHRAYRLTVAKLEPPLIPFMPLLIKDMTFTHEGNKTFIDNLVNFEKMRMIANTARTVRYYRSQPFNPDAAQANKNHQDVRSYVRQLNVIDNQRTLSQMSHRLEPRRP
Chain of Rap guanine nucleotide exchange factor 3 (Homo sapiens) (O95398 whole entry, looked up): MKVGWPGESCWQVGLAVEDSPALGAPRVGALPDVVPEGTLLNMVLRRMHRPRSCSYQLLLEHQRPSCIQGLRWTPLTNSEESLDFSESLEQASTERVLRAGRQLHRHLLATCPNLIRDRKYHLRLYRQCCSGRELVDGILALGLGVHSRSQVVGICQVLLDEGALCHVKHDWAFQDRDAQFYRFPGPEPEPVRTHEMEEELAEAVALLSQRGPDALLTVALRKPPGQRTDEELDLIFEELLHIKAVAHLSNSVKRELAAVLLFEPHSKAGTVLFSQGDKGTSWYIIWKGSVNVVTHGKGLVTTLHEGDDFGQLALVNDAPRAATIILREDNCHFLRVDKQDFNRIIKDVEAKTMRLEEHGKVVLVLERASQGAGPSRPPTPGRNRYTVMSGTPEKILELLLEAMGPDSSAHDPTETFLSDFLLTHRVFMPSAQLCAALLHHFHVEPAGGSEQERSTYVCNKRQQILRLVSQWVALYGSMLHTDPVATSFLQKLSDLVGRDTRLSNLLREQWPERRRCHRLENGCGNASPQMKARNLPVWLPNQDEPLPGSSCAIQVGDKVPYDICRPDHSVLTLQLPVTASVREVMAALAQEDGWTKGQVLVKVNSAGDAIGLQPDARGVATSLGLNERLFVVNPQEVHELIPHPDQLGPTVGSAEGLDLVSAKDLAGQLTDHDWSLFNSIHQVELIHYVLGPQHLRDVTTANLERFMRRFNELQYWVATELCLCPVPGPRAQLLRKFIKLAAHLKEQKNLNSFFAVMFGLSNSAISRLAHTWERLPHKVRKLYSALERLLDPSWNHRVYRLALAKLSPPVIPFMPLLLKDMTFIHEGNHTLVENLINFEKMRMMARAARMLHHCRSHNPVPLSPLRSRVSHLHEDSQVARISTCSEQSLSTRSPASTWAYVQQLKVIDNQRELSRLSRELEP
Chain of Tyrosyl-DNA phosphodiesterase 1 (Homo sapiens) (Q9NUW8 whole entry, looked up): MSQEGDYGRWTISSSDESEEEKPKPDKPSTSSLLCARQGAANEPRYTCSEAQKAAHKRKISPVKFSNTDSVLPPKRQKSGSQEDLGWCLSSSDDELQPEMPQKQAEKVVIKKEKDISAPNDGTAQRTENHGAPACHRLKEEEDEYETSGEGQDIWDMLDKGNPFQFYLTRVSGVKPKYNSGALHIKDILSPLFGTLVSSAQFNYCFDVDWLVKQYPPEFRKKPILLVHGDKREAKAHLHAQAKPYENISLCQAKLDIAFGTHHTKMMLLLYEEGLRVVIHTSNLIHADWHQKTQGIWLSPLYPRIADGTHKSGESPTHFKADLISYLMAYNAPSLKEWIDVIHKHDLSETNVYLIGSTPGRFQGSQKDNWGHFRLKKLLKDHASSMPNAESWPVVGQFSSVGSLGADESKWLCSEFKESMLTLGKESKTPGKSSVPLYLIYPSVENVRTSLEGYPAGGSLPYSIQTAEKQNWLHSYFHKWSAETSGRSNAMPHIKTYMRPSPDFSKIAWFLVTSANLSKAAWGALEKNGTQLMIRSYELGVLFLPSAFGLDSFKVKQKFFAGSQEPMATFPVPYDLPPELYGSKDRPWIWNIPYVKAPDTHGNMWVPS

In the case of `c1ccc(-c2onc(-c3ccco3)c2-c2ccc3[nH]ccc3c2)cc1`, the Potency [1] was “inactive” and the Potency [2] was “inactive”.

In the case of `CCn1c(=O)c(C(=O)Nc2ccccc2S(N)(=O)=O)c(O)c2ccccc21`, the Potency [1] was “inactive”, the Potency [2] was “inactive” and the Potency [3] was “inactive”.

With `N#CC(c1ccccc1)C(CC(=NO)c1ccccc1)c1ccccc1` (centres undefined) the Potency [1] was “inactive” and the Potency [2] was “inactive”.

With `C[C@@H]1CN([C@@H](C)CO)C(=O)c2ccccc2-c2ccccc2CO[C@@H]1CN(C)S(=O)(=O)c1ccc(C(F)(F)F)cc1` the Potency [1] was “inactive”, the activation [2] was 1.26% [at 17.1 µM, percent relative to cAMP agonist control] and the Potency [3] was “inactive”.

In the case of `Cn1cc([C@]2(O)C(=O)Nc3ccc(Br)cc32)c2ccccc21`, the Potency [1] was “inactive” and the Potency [2] was “inactive”.

In the case of `Cc1onc(-c2ccccc2Cl)c1C(=O)OCc1cnc(Cl)s1`, the Potency [1] was “inactive”.

For `COc1cc2c3nnc(-c4ccc(F)cc4)c-3cn(Cc3cccc(C)c3)c2cc1OC`, the Potency [4] was “inactive”, the Potency [5] was “inactive” and the Potency [6] was “inactive”.

With `CC1CC(C)CN(C(=S)SCc2nc(N)nc(Nc3ccccc3)n2)C1` (centres undefined) the Potency [1] was “inactive” and the Potency [2] was “inactive”.

In the case of `CCCCNC(=O)C[C@@H]1C[C@@]2(C(=O)OC)CCCCC=C2N(Cc2cccc3ccccc23)C1=O`, the Potency [1] was “inactive” and the Potency [2] was “inactive”.

For `FC(F)(F)c1ccc(CSc2nccn2-c2ccccc2)cc1`, the Potency [1] was “inactive”.

For `CC(C)C[C@H]1COCCS(=O)(=O)N1Cc1cccc(C(F)(F)F)c1`, the Potency [1] was “inactive”, the Potency [2] was “inactive” and the Potency [3] was “inactive”.

For `CCOc1cc(S(=O)(=O)Nc2ccccc2CC)ccc1Cl`, the Potency [1] was “inactive” and the activation [2] was 8.65% [at 17.1 µM, percent relative to cAMP agonist control].

In the case of `c1ccc(-c2onc(-c3ccco3)c2-c2ccc3c(c2)OCO3)cc1`, the Potency [1] was “inactive” and the Potency [2] was “inactive”.

For `CCOC(=O)c1c(NC(=O)C2C3C=CC(C3)C2C(=O)O)sc2c1CCC(CC)C2` (centres undefined), the Potency [1] was “inactive” and the Potency [2] was “inactive”.

With `CCOc1ccc(-c2nn(-c3ccccc3)cc2/C=C2\SC(=S)N(C3CCS(=O)(=O)C3)C2=O)cc1` (centres undefined) the Potency [4] was “inactive” and the Potency [5] was “inactive”.

For `Cc1ccc(Nc2nc3nonc3[nH]c2=O)cc1Cl`, the Potency [1] was “inactive” and the Potency [2] was “inactive”.

In the case of `O=C(CCN1C(=O)/C(=C/c2ccc3c(c2)OCO3)SC1=S)Nc1ccc(C(=O)O)cc1`, the Potency [1] was “inactive” and the Potency [2] was “inactive”.

For `CCOc1ccc(S(=O)(=O)Nc2cc(SCC(=O)O)c(O)c3ccccc23)cc1`, the Potency [4] was 67.5 µM (active), the Potency [5] was “inactive” and the Potency [6] was 56.2 µM (active).

With `C[n+]1ccc(/C=C/c2c[nH]c3ccccc23)cc1` the Potency [4] was “inactive”, the Potency [5] was “inactive” and the Potency [6] was 35.5 µM (active).

In the case of `CN(c1ccccc1)c1nc(N)c([N+](=O)[O-])c(N2CCCCC2)n1`, the Potency [1] was “inactive” and the Potency [2] was “inactive”.

For `Cc1ccc(-c2cc(C(=O)Nc3ccncc3)c3ccccc3n2)cc1`, the Potency [1] was “inactive” and the Potency [2] was “inactive”.

In the case of `CCCCC[C@H](C)N1C[C@@H](COCc2ccccc2)Oc2cc(N3CCC[C@H]3C(N)=O)ccc2S1(=O)=O`, the Potency [1] was “inactive” and the Potency [2] was “inactive”.

For `O=C(O)c1ccc(COc2ccccc2/C=C2/NC(=O)N(c3cccc(Cl)c3)C2=O)cc1`, the Potency [7] was 10 µM (active), the Potency [4] was 37.9 µM (active) and the Potency [5] was “inactive”.

With `COC1/C=C/OC2(C)Oc3c(C)c(O)c4c(O)c(c(/C=N/N5CCN(C)CC5)c(O)c4c3C2=O)NC(=O)/C(C)=C/C=C/C(C)C(O)C(C)C(O)C(C)C(OC(C)=O)C1C` (centres undefined) the Potency [1] was “inactive” and the Potency [2] was “inactive”.

In the case of `O=[N+]([O-])/C=C/c1cn(Cc2ccc(Cl)cc2)c2ccccc12`, the Potency [4] was “inactive” and the Potency [5] was “inactive”.

With `CCCCC[C@H]1CN(Cc2ccccc2)C(=O)[C@@H]1CC(=O)NCc1ccc(OC)cc1` the Potency [1] was “inactive”, the Potency [2] was “inactive” and the Potency [3] was 44.1 µM (active).

For `COc1cccc(Nc2nnc(-c3cc4ccc(O)cc4oc3=O)s2)c1`, the Potency [4] was “inactive”, the Potency [5] was “inactive” and the Potency [8] was “inactive”.

In the case of `Cc1cccc(N2CCCC2=Nc2ccc(Br)cc2C#N)c1`, the Potency [4] was “inactive”, the Potency [5] was “inactive” and the Potency [6] was “inactive”.

For `CCc1ccc(-c2cc(C)no2)cc1S(=O)(=O)N1CCC(C)CC1`, the Potency [1] was “inactive” and the Potency [2] was “inactive”.

With `COc1cc(-c2cc(OC)c3c(C)oc(C)c3c(=O)c2)ccc1OC(=O)c1ccccc1F` the Potency [1] was “inactive”, the Potency [2] was “inactive” and the outcome [3] was “inactive [at 12.7 µM]”.

With `Cc1nc2c(OCc3ccc(C(F)(F)F)cc3)cccn2c1N(C)Cc1cccs1` the Potency [1] was “inactive” and the Potency [2] was “inactive”.

For `COC(=O)[C@H](Cc1ccccc1)NC(=O)c1ccc2ccccc2n1`, the Potency [1] was “inactive”, the activation [2] was 3.75% [at 17.1 µM, percent relative to cAMP agonist control] and the Potency [3] was “inactive”.

With `O=C(c1[nH]c(C(F)(F)F)nc1-c1ccccc1)N1CCC(C(O)(c2ccccc2)c2ccccc2)CC1` the Potency [1] was “inactive”, the Potency [2] was “inactive” and the Potency [3] was “inactive”.

With `CC(C)C[C@@H](COc1ccccc1)N1CCN(CCc2ccccc2)CCC1=O` the Potency [1] was “inactive” and the Potency [2] was “inactive”.
